Compound activity: PubChem, The Scripps Research Institute Molecular Screening Center
An excerpt weighted towards active compounds, which were near 3.4% of everything screened.
PAFAH1B3 inh: PAFAH1B3 enzyme inhibitors, primary screen, biochemical, fluorescence polarization, human; Platelet-activating factor acetylhydrolase IB subunit alpha1 (Homo sapiens), Q15102; recombinant PAFAH1B3, FP-rhodamine probe; inhibition, % at 3.39 µM; actives 0.28% (n = 340,000);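 active means inhibition above the screen-wide average of all tested compounds plus 3 SD, cut at about 25% in these data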
Target sequence (Q15102 whole entry, looked up): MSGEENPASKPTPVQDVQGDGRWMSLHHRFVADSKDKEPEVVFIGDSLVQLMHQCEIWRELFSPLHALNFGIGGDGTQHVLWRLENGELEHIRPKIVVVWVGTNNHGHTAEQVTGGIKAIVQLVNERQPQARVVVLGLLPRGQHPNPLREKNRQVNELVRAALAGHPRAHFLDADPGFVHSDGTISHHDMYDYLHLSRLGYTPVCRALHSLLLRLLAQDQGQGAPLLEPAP
PAFAH1B2 FP inh: PAFAH1B2 enzyme inhibitors, primary screen, biochemical, fluorescence polarization, human | Platelet-activating factor acetylhydrolase IB subunit alpha2 (Homo sapiens), P68402 | recombinant PAFAH1B2, FP-rhodamine activity probe | inhibition, % at 3.39 µM | actives 1.2% (n = 340,000) | AID 492953, 2010;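 active means inhibition above the mean of all tested compounds plus 3 SD, cut at about 24% in these data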
Target sequence (P68402 whole entry, looked up): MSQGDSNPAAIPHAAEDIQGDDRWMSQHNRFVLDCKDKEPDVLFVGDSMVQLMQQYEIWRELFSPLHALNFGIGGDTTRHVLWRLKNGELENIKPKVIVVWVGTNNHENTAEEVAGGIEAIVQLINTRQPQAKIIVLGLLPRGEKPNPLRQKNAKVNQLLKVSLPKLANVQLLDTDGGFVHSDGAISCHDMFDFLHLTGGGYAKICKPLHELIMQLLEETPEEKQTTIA
PAFAH2 FP inh: PAFAH2 enzyme inhibitors, primary screen, biochemical, fluorescence polarization, human | Platelet-activating factor acetylhydrolase 2, cytoplasmic (Homo sapiens), Q99487 | recombinant PAFAH2, FP-rhodamine activity probe | inhibition, % at 3.39 µM | actives 0.99% (n = 340,000) | AID 492956, 2010;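 active means inhibition above the mean over all tested compounds plus 3 SD, cut at about 30% in these data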;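 further: inhibitors block probe labeling of enzyme so polarization drops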
PP1 inh: PP1-alpha phosphatase inhibitors, primary screen, counter-screen for PP5 inhibitor project, biochemical, fluorescence, OMFP substrate, single point. purified PP1alpha. inhibition, % at 6.7 µM. actives 0.9% (n = 320,000). AID 2235, 2010;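 active means inhibition above the mean inhibition of all tested compounds plus 3 SD, computed separately for each screening campaign, cut at about 15% in these data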
pPAFAH FP inh: pPAFAH enzyme inhibitors, primary screen, biochemical, fluorescence polarization, human; Platelet-activating factor acetylhydrolase (Homo sapiens), Q13093; recombinant pPAFAH, FP-rhodamine probe fluorescence polarization; inhibition, % at 3.39 µM; actives 1.5% (n = 330,000); AID 463082, 2010;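 active means inhibition above the mean inhibition across the screen plus 3 SD, cut at about 25% in these data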;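 further: inhibitors block binding of the rhodamine activity-based probe so polarization drops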
PP5 primary: PP5 phosphatase inhibitors, primary screen, biochemical, fluorescence; AID 1987, 2009; Serine/threonine-protein phosphatase 5 (Homo sapiens), P53041; actives 0.18% (n = 320,000); purified PP5c, OMFP substrate fluorescence; inhibition, % at 6.7 µM;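 active means inhibition above the campaign's mean inhibition across all tested compounds plus 3 SD, cut at about 9.5% in these data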
Numbers stand for hits; 0 = inactive; - = not tested or not shown.

SMILES	PAFAH1B3 inh	PAFAH1B2 FP inh	PAFAH2 FP inh	PP1 inh	pPAFAH FP inh	PP5 primary
O=C1CSC(c2ccc([N+](=O)[O-])cc2)N1C1CCCCC1 (configuration not stated)	0	27	0	0	0	0
CCN(CC)CCOC(=O)c1ccc(N/C=C(/C#N)c2nc(-c3cc4ccccc4oc3=O)cs2)cc1	0	0	0	-	-	-
N/C(=N\OC(=O)c1ccc(Cl)cc1Cl)c1ccc(Cl)cc1	0	37	0	0	0	0
CCCCC[n+]1cccc2c3ccccc3ccc21	0	0	0	0	0	0
COc1ccc(Nc2nc3ccccc3nc2NS(=O)(=O)c2ccc(NC(C)=O)cc2)cc1	0	0	0	0	27	0
CCOc1ccc(S(=O)(=O)Nc2nc3ccccc3nc2Nc2ccc(N3CCOCC3)cc2)cc1	0	0	0	0	33	0
CCOc1ccccc1C(=O)NC(C(=O)OCC(=O)Nc1nnc(-c2ccccc2)o1)C(C)C (configuration not stated)	0	0	0	16	0	0
Cc1csc(NC(=O)CSc2sc3c(O)cc(=O)[nH]c3c2C#N)n1	0	0	37	0	33	0
O=C(O)c1ccc(COc2ccccc2/C=C2\NC(=O)N(Cc3ccc(F)cc3)C2=O)cc1	0	0	0	0	0	0
C/C(=N\NC(=O)COc1ccc(C(C)(C)C)cc1)c1ccc(-n2ccnc2)cc1	0	0	0	15	0	0
COc1ccc(Nc2ncnc3sc(-c4ccccc4)cc23)cc1OC	32	0	0	0	32	0
CC(/C=C1\SC(=S)N(CCCC(=O)Nc2ccc(C(=O)O)c(O)c2)C1=O)=C\c1ccccc1	-	-	-	17	31	0
CCOc1ccc(Nc2oc(-c3ccccc3Cl)nc2C#N)cc1	-	-	-	17	0	0
CCc1nnc(NC(=O)CC23CC4CC(CC(C4)C2)C3)s1	0	0	0	0	0	0
Cc1ccc(C)c(N(CC(=O)NC(C)C)C(=O)CCC(=O)Nc2ccccn2)c1	0	0	0	0	0	0
CC(C)(CC(=O)O)CC(=O)N1CCN(c2nc3cc(Cl)ccc3s2)CC1	0	0	0	0	0	0
CC(C)(C)c1ccc(C(=O)N2CCNCC2)cc1	0	0	0	0	27	0
CCOC(=O)C1CCCN(C(=O)COc2ccc(S(=O)(=O)N(CC)c3ccccc3)cc2)C1 (configuration not stated)	0	0	0	0	34	0
O=C(N/N=C/c1coc2ccccc2c1=O)c1ccncc1	0	0	0	-	-	-
CC(=O)NC12CC3CC(C1)CC(C(=O)OCC(=O)Nc1c(F)cccc1F)(C3)C2	0	0	0	0	0	0
COc1ccc(Cl)cc1C=CC=Nc1ccccc1O	0	0	0	-	-	-
COc1ccccc1N1CCN(C(=O)c2cc(-c3ccc(F)cc3)[nH]c2C)CC1	0	0	0	-	-	-
CCCCN1CC(COC)Oc2cccc(F)c2S1(=O)=O (configuration not stated)	0	0	0	-	-	-
CCOC(=O)c1c2c3c(cccc3n(C)c1=O)C(=O)c1ccccc1-2	26	0	0	0	31	0
CN(C)/C=C1\C=C2C(=O)c3ccccc3N2C1=O	29	28	36	0	0	0
SMILES	PAFAH1B3 inh	PAFAH1B2 FP inh	PAFAH2 FP inh	PP1 inh	pPAFAH FP inh	PP5 primary
O=C(NCCO)C(=O)c1c(-c2ccc(Cl)cc2)cc2ccccn12	0	0	0	0	0	0
CC1=C(O)C(=O)C(C2=C(O)C(=O)C(C)=C(O)C2=O)=C(O)C1=O	0	0	0	-	-	-
CCC(=O)NC(c1ccc(C)cc1)c1cc(Cl)c2cccnc2c1O (configuration not stated)	0	0	0	-	0	-
CCc1sc(C(=O)Nc2ccc3c(c2)OCO3)cc1C	0	0	0	-	25	-
O=C1CCC(C(=O)OCC(=O)Nc2cc(Cl)ccc2F)=NN1	0	0	0	-	0	-
O=C(Nc1nc2ccc(S(=O)(=O)N3CCCCC3)cc2s1)c1ccncc1	0	30	0	0	0	0
C=CC(=O)Nc1cccc(Nc2nc(N[C@H]3CC[C@H](N(C)C)CC3)nc3c2ncn3C(C)C)c1	0	0	0	-	-	-
CCn1c(C(=O)O)c(CC(=O)Nc2ccc(Br)cc2C)c2ccccc21	0	0	0	0	0	0
O=C1C(c2ccccc2)NC(=S)N1C1CCCCC1 (configuration not stated)	0	35.9	0	0	0	0
CCN(C(=O)CSc1ncccn1)c1c(N)n(Cc2ccccc2)c(=O)[nH]c1=O	0	0	0	-	-	-
COCC(=O)Nc1c(C(=O)Nc2ccc3c(c2)OCO3)oc2ccccc12	0	0	0	0	0	0
CC1(C)CC(=O)c2c(O)c(-c3ccccc3)c(=O)n(-c3ccccc3)c2C1	0	0	0	0	0	0
Cc1cccc(CSc2nc3c(c(=O)[nH]2)CCC3)c1	0	0	0	0	0	0
Cc1cccc2sc(NC(=O)Cn3c(C)csc3=O)nc12	0	0	0	-	-	-
O=[N+]([O-])c1cc(C2Nc3cccc4cccc(c34)N2)ccc1Cl	0	37.1	0	0	0	0
O=C(CSc1nccn1-c1ccccc1)N1CCc2ccccc21	0	0	0	0	0	0
CC(=O)Nc1ccc(S(=O)(=O)Nc2nc3ccccc3nc2Nc2ccc(S(N)(=O)=O)cc2)cc1	0	0	0	0	0	0
Cc1nc2c(C(=O)NCCC(C)C)c[nH]n2c(=O)c1Cl	0	0	0	0	0	0
CCN(CC(=O)Nc1sc2c(c1C#N)CCC(C)C2)Cc1nc2ccccc2c(=O)[nH]1 (configuration not stated)	0	27	0	0	0	0
NC(=O)CC(NC(=O)Cc1cccc2ccccc12)c1ccc(N2CCC(Cc3ccccc3)CC2)c([N+](=O)[O-])c1 (configuration not stated)	0	0	0	0	0	0
CN(C)C1CCN(Cc2cc(COCc3ccccc3)c3cccnc3c2O)C1 (configuration not stated)	0	0	0	-	25.4	-
Cc1cc(=O)n2nc(N3CCC(C(=O)NCC(C)c4ccccc4)CC3)sc2n1 (configuration not stated)	0	0	0	0	0	0
COc1ccc(C[C@H]2CN3C(=NC[C@@H]3Cc3ccc(O)cc3)N2CCNC(=O)c2ccc(C)c(Br)c2)cc1	0	0	0	0	0	0
